Results filed as inconclusive are left out. Calls of active or inactive are those of the source. Unless noted, the call rests on the fitted dose curve; in most records, active means well fitted cell-killing curve with a large enough effect in the repeat runs; inconclusive means weak or mixed curves; inactive means no such curve, though single readings can be large or run the other way.
Potency means the concentration at half of the fitted maximal effect.

One assay deals with Peroxisome proliferator-activated receptor delta (Homo sapiens) (UniProt Q03181). Kind of assay: qHTS assay to identify small molecule agonists of the peroxisome proliferator-activated receptor delta (PPARd) signaling pathway (AID 743212; calls by dose curve;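 further: HEK293H cells with PPARd UAS beta-lactamase reporter GeneBLAzer system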). As to conditions: HEK293H PPARd-UAS-bla, beta-lactamase FRET ratio, 17 h; series mostly up to 62.6 µM. The procedure, abridged: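 Quantitative high-throughput agonist screen in a HEK293H beta-lactamase reporter line under UAS control. Compounds in DMSO, at 37 C. Fluorescence read after 2 h with FRET substrate at room temperature.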
Peroxisome proliferator-activated receptor delta (Homo sapiens), sequence (Q03181 whole entry, looked up): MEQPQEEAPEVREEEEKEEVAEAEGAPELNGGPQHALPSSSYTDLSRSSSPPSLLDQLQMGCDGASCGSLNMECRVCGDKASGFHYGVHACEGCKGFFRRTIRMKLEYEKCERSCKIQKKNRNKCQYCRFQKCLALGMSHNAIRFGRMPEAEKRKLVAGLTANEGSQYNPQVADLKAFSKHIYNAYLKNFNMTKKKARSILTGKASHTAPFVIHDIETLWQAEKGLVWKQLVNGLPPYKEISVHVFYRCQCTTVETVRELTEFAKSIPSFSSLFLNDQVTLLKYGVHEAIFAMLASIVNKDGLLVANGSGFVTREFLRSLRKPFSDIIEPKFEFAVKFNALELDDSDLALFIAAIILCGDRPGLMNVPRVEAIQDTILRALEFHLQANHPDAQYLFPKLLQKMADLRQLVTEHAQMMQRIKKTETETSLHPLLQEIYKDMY
(In general: Quantitative high-throughput screening tests each substance at several concentrations.)
With `O=C1CCCc2c1cc1ccc3cccc4ccc2c1c34`, the Potency is 49.6 µM (active).
Take `CC(C)(C)C(=O)OCOC(=O)[C@@H]1N2C(=O)[C@@H](NC(=O)[C@H](N)c3ccccc3)[C@H]2SC1(C)C`: the Potency result is “inactive”.
The same measure, in the same setting: in the case of `O=C(Oc1cccc2cccnc12)c1ccccc1` it was “inactive”.
For `NNc1nc(-c2ccc(N)cc2)cs1`, the Potency entry was “inactive”.
Turning to `CC(C)(C)C(=O)OCOC(=O)C1N2C(=O)CC2S(=O)(=O)C1(C)C` (configuration not stated), the Potency result is “inactive”.

Test system in the next assay: not listed separately
Kind of assay: qHTS assay to identify small molecule antagonists of the peroxisome proliferator-activated receptor delta (PPARd) signaling pathway - cell viability counter screen (AID 743213). Further: nearly all actives have a fitted effect of over 50% in size. The following applies: PPARd-bla HEK293H viability, CellTiter-Glo luminescence, 17 h; series mostly up to 62 µM. The procedure, abridged:
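Cytotoxicity counter screen: CellTiter-Glo luminescence read 30 min after addition, in the same wells as the reporter assay. There, PPARd UAS-bla HEK293H cells (3000/well) were treated 17 h at 37 C with compound and 300 nM L165041.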
Regarding `O=C1CCCc2c1cc1ccc3cccc4ccc2c1c34`, the Potency result was “inactive”.
On to `C=CC(=O)OCCn1c(=O)n(CCOC(=O)C=C)c(=O)n(CCOC(=O)C=C)c1=O`, for which the Potency was 19.5 µM (active).
Regarding `CCCCCCCCCCCC(=O)NCCCN(C)C`, the Potency was 38.9 µM (active).
Turning to `Cc1cc(C2CCCCC2)n(O)c(=O)c1`, the Potency is 9.44 µM (active).
On the same count and under the same terms, in the case of `CCCCCCCC[P+](CCCCCCCC)(CCCCCCCC)CCCCCCCC` it was 7.71 µM (active).
As for `CCCC(c1cc(C(C)(C)C)c(O)cc1C)c1cc(C(C)(C)C)c(O)cc1C`, the Potency is 19.7 µM (active).
For `CC/C(=C(\c1ccc(O)cc1)c1ccc(OCCN(C)C)cc1)c1ccccc1`, the Potency was 21.9 µM (active).
With `C[C@@H](NCCCc1cccc(C(F)(F)F)c1)c1cccc2ccccc12`, the Potency was 26.6 µM (active).
As to `CCCCC(CC)CN=C(N)NC(N)=NCCCCCCN=C(N)NC(N)=NCC(CC)CCCC` (configuration not stated), the Potency is 8.41 µM (active).
In the case of `Clc1ccc2cc3ccccc3cc2c1`, the Potency entry was “inactive”.
As to `CN(C)c1ccc(C2(c3ccc(N(C)C)cc3)OC(=O)c3cc(N(C)C)ccc32)cc1`, the Potency entry is “inactive”.
As for `C=CC(=O)OCC(CO)(COCC(COC(=O)C=C)(COC(=O)C=C)COC(=O)C=C)COC(=O)C=C`, the Potency was 5.43 µM (active).
